# Screening results as filed in PubChem.
# An excerpt weighted towards active compounds, which were near 2.1% of everything screened.
# PfHsp90 set2: reduces growth (ATP signal) of yeast expressing P. falciparum Hsp90 | S. cerevisiae expressing PfHsp90, BacTiter-Glo ATP, 48 h; yeast lacking PDR1 and PDR3 efflux regulators | inhibition, % at 9.4 µM | 310,000 tested, 0.32% active;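 active = every replicate shows inhibition above about 80%, whatever the replicate mean, limit read from the data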
# SIRT5 block: inhibitors of human sirtuin-5 desuccinylase. Q9NXA8. inhibition, % at 15 µM. AID 652115. 330,000 tested, 1.1% active. Purified SirT5, succinyl-peptide AMC, trypsin-coupled fluorescence; in the data active = inhibition above about 15%
# Casp6 inh: caspase-6 (human) enzyme inhibition. P55212. purified caspase-6, Z-VEID-R110 cleavage fluorescence. inhibition, % at 12.5 µM. 350,000 tested, 0.53% active. AID 686996;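 active = mean inhibition across replicates at least about 35%, with every replicate also reaching that limit, limit read from the data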
# NSD2 inh: NSD2 (human) methyltransferase inhibition; O96028; NSD2 peptide methylation, AlphaScreen, 120 min; inhibition, % at 12.5 µM; 310,000 tested, 0.54% active; AID 743445; in the data active = inhibition above about 50%
# ARNT TACC3 PPI: disrupts binding between human ARNT and TACC3; Q9Y6A5; AlphaScreen His-ARNT PAS-B/GST-TACC3 binding, luminescence; TACC3 fragment carries E629A point mutation; inhibition, % at 9.99 µM; 390,000 tested, 0.66% active;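 active = mean inhibition of replicates at least 50% and at least half of replicates each reaching 50%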
# Numbers stand for hits; - = inactive; . = no result given.
SMILES,PfHsp90 set2,SIRT5 block,Casp6 inh,NSD2 inh,ARNT TACC3 PPI
O=C(CC1CC2CCC1C2)Nc1nc(-c2ccccn2)cs1 (centres undefined),-,-,-,-,-
CC1CCN(C(=O)COC(=O)/C=C/c2ccco2)CC1,-,-,49,-,-
CCC(=O)N1CCC1(C)C(=O)Nc1ccc2c(c1)CCN2C(C)=O (centres undefined),.,.,49,-,.
COCCNC(=O)c1cc2c(c(-c3cccc(-c4cccc(F)c4)c3)n1)[C@@H](CCO)N(S(=O)C(C)(C)C)C2 (some centres undefined),.,-,-,.,-
CN(C)C(=O)C[C@@H]1CC[C@@H]2[C@H](COc3ccc(NC(=O)c4ccc(F)c(F)c4)cc3C(=O)N2C)O1,.,16,-,.,-
COc1cccc(-c2cccc(-c3nc(C(=O)O)cc4c3[C@@H](CCO)N(S(=O)C(C)(C)C)C4)c2)c1 (some centres undefined),.,-,-,.,42.7
O=C1CCC(=O)c2ccc3c4c(ccc1c24)CC3,-,-,92,-,-
CCCCCCCNc1cccc(C)c1,-,-,-,-,-
CCCS(=O)(=O)NC(=O)C1(C)CCN(C(=O)c2cccs2)C1 (centres undefined),.,20.2,-,-,.
O=C1NC(Cc2ccc(O)cc2)c2nc3cc(F)ccc3c(=O)n2-c2ncccc21 (centres undefined),.,-,-,.,.
COc1cc(Cc2nccc3cc(OC)c(OC)cc23)c(NC(C)=O)cc1OC,-,-,-,-,-
Cc1nnc(C)n1/N=C/c1cc(Br)cc(Br)c1O,100.6,.,.,-,.
COc1ccc(Cc2nnc3sc(SCC(=O)Nc4ccccc4)nn3c2=O)cc1OC,.,-,-,-,63
O=S(=O)(c1cccc(F)c1)N1CC[C@@H]2[C@H]1c1cc(C#Cc3ccccc3F)ccc1N[C@@H]2CO,.,-,-,.,-
COc1ccc(-c2nn(-c3ccccc3)cc2/C=C2/SC(=S)N(CCC(=O)O)C2=O)cc1,-,-,46.5,-,-
COc1ccc(-c2nn(-c3ccccc3)cc2/C=C2/SC(=S)N(CCC(=O)O)C2=O)c(C)c1,-,-,-,-,-
COc1ccccc1S(=O)(=O)N[C@H]1CC[C@H](CC(=O)N2CCN(C)CC2)O[C@H]1CO,.,-,-,.,-
CCOC(=O)c1ccccc1NC(=O)c1ccc2c(SCC(=O)O)c3c(nc2c1)CCCC3,-,22,-,-,-
C[C@H]1CCCCO[C@H](CN(C)Cc2ccc(C(F)(F)F)cc2)[C@@H](C)CN([C@@H](C)CO)C(=O)c2cc(NS(=O)(=O)c3ccc(F)cc3)ccc2O1,.,23,-,.,-
CC(=O)c1c(C)nc(-c2ccc(Cl)cc2)nc1N,-,-,-,.,-
C[C@H]1CN([C@@H](C)CO)C(=O)Cc2cc(NS(=O)(=O)c3ccc(F)cc3)ccc2O[C@H]1CN(C)S(=O)(=O)c1ccccc1,.,-,-,.,-
O=C1C(=Cc2cn(-c3ccccc3)nc2-c2ccc(OCc3ccccc3F)cc2)SC(=S)N1CCS(=O)(=O)O,.,-,74.9,.,.
COc1ccc(S(=O)(=O)Nc2ccc3c(c2)C(=O)N([C@@H](C)CO)C[C@@H](C)[C@H](CN(C)S(=O)(=O)c2ccc(F)cc2)OCCCC[C@H](C)O3)cc1,.,-,-,.,-
C[C@H](CO)N1C[C@H](C)[C@@H](CN(C)Cc2ccc(C(F)(F)F)cc2)OCCCC[C@H](C)Oc2ccc(NS(=O)(=O)c3ccc(F)cc3)cc2C1=O,.,20,-,.,-
Cc1ccc(S(=O)(=O)N(C)C[C@@H]2OCCCC[C@@H](C)Oc3ccc(NS(=O)(=O)c4ccc(F)cc4)cc3C(=O)N([C@@H](C)CO)C[C@@H]2C)cc1,.,29,-,.,-
C[C@H](CO)N1C[C@H](C)[C@H](CN(C)C)Oc2cc(C#Cc3ccncc3)ccc2S1(=O)=O,.,-,-,.,-
CC(C)CC#Cc1ccc2c(c1)O[C@H](CN(C)C(=O)NC1CCCC1)[C@H](C)CN([C@H](C)CO)S2(=O)=O,.,13,-,.,-
Cc1ccc(-n2cccc2/C=C2/C(=N)N3C(=NC2=O)SN=C3S(C)(=O)=O)cc1,-,.,.,.,-
